The text below walks through data of article PMC6212790, “How bacterial xenogeneic silencer rok distinguishes foreign from self DNA in its resident genome”.

Whole data set: some 33,000 sequences, median “e-score” near -0.038, cut for the highest 2% near 0.33. Only a selection was taken, and the highest values are over-represented in it overall.

In the test the target is T1, GST-Rok-C97-191 (Bacillus subtilis subsp. subtilis str. …, UniProt O34857 97-191).
T1 sequence: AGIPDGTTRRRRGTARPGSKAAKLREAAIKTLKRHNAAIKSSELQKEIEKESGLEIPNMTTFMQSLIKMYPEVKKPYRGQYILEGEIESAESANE
The experiment in a line: protein binding microarray; Rok is a gene silencer of Bacillus subtilis; high values mean tight binding. To be noted: protein: recombinant; tags: GST (pTH5325, pDEST15-Magic modified); dsDNA, one strand shown. The method in brief:
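Each has a 25-mer constant primer and a 35-mer variable part from a de Bruijn sequence of order 10, covering every non-palindromic 8-mer at least 32 times (palindromic 16). Preference for each 8-mer is given as a rank-based, unitless enrichment score (E-score). Its range runs from 0.5 (most favored) to −0.5 (most disfavored).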
As to TACAAATA, the binding signal was 0.359 E-score.

ATTTTGAC: the binding signal was 0.235 E-score.

Take AACTATAA: the binding signal worked out at 0.309 E-score.

On to CTTTGTCC, for which the binding signal worked out at -0.101 E-score.

On to AGTACAAG, for which the binding signal was 0.247 E-score.

Consider ATTTCTTC, for which the binding signal is 0.204 E-score.

With GCGGTTAA, the binding signal came to 0.123 E-score.

As to AAATTCTT, the binding signal worked out at 0.105 E-score.

On to GGTTATAA, for which the binding signal was determined as 0.0781 E-score.

With CGCCACCG, the binding signal worked out at -0.0411 E-score.

As to ATTACCTA, the binding signal amounted to 0.337 E-score.

As for AATAGAAC, the binding signal worked out at 0.151 E-score.

AAAATGCA: the binding signal is 0.153 E-score.

Turning to CTATTTAA, the binding signal is 0.14 E-score.

For the sequence AATTCGAT, the binding signal is 0.215 E-score.

Consider GAATGTTA, for which the binding signal is 0.159 E-score.

CACTACCA: the binding signal is 0.0866 E-score.

Consider CGCTTCAC, for which the binding signal was -0.177 E-score.

For the sequence GGGTAGCA, the binding signal is -0.148 E-score.

For TATAAAGA, the binding signal came to -0.131 E-score.

CAAAGTAC: the binding signal is -0.0306 E-score.

Consider CCTCTTAA, for which the binding signal was -0.103 E-score.

On to AACATATA, for which the binding signal was found to be 0.208 E-score.

On to CACTAATC, for which the binding signal came out at 0.1 E-score.

For ACTAGATA, the binding signal was determined as 0.403 E-score.

Consider ACAAATAC, for which the binding signal is 0.266 E-score.

For the sequence AATTTATG, the binding signal was found to be 0.209 E-score.

For TATTCCCA, the binding signal was found to be 0.217 E-score.

GAAAGTAA: the binding signal was found to be 0.226 E-score.

In the case of AGACCTGG, the binding signal is -0.167 E-score.

With AGTAGGTG, the binding signal is 0.127 E-score.

Turning to CGATCTAC, the binding signal came out at 0.335 E-score.

Take CAATTTAG: the binding signal is 0.232 E-score.

For CGGTAGAC, the binding signal amounted to -0.0972 E-score.

Regarding GGACGGAA, the binding signal came to -0.113 E-score.

Take ATAGTAGC: the binding signal was determined as 0.378 E-score.

Regarding ACTACGAA, the binding signal is 0.163 E-score.

TAATACTA: the binding signal was determined as 0.401 E-score.

For the sequence AGATGTAA, the binding signal was 0.191 E-score.

On to AAAATAGT, for which the binding signal was found to be 0.404 E-score.

Turning to AAACTGTT, the binding signal was -0.043 E-score.

Turning to GTACTATA, the binding signal is 0.436 E-score.

Consider ACGCATTA, for which the binding signal worked out at 0.134 E-score.

AATATTAA: the binding signal was 0.285 E-score.

AATATAGC: the binding signal turned out to be 0.349 E-score.

In the case of TCTGGGAA, the binding signal is 0.0446 E-score.

Consider AACTACGG, for which the binding signal stood at 0.19 E-score.

With CTATATTC, the binding signal came out at 0.274 E-score.

In the case of CTTTCTCA, the binding signal was -0.12 E-score.

For the sequence CCTGAAAC, the binding signal was determined as -0.0142 E-score.

ACAGCCGA: the binding signal was -0.00523 E-score.

AGTACAAA: the binding signal is 0.342 E-score.

With CAGTAGAG, the binding signal was 0.0442 E-score.

For the sequence ATTAACTG, the binding signal came out at 0.214 E-score.

As to AATGGTAT, the binding signal is 0.328 E-score.

With AATTCACG, the binding signal was 0.127 E-score.

As to GTATATCA, the binding signal is 0.216 E-score.

Turning to GACTACCA, the binding signal worked out at 0.141 E-score.

As for CGTAACTC, the binding signal stood at 0.0679 E-score.

With CTCTATTC, the binding signal is -0.103 E-score.

For AACTATCA, the binding signal was determined as 0.369 E-score.

For AGAGAAAG, the binding signal is 0.159 E-score.

For the sequence AATCTAAC, the binding signal is 0.199 E-score.

Take GGAATCGA: the binding signal was 0.209 E-score.

Turning to AGTTACAG, the binding signal was 0.193 E-score.

For CTTTTTTA, the binding signal was found to be -0.151 E-score.

For CGCTGCAA, the binding signal was -0.0879 E-score.

As for ATACTATA, the binding signal was found to be 0.365 E-score.

Take AATAATAA: the binding signal was found to be 0.371 E-score.

Consider ACTAATAT, for which the binding signal came out at 0.342 E-score.

For the sequence GGTAGCTA, the binding signal was found to be 0.357 E-score.

For CAAAATAG, the binding signal worked out at 0.333 E-score.

Turning to GTAGTGTA, the binding signal was determined as 0.118 E-score.

AAGATATA: the binding signal is 0.347 E-score.

Turning to ATAGGTAG, the binding signal amounted to 0.358 E-score.

GAGTACAA: the binding signal is 0.136 E-score.

For GAAACTTC, the binding signal turned out to be 0.204 E-score.

For GAACCTAC, the binding signal was found to be 0.198 E-score.

As for GGTAGCGA, the binding signal is 0.0646 E-score.

On to CGGCCGAG, for which the binding signal is -0.169 E-score.

As for CGAAAACA, the binding signal amounted to 0.348 E-score.

With GAATATTA, the binding signal amounted to 0.2 E-score.

For CTATGGTA, the binding signal amounted to 0.211 E-score.

Consider CAATGGGC, for which the binding signal was -0.197 E-score.

As for TAAAAGGA, the binding signal came out at -0.0824 E-score.

For the sequence AAGCAAGC, the binding signal was -0.165 E-score.

Turning to TGACTCCA, the binding signal is -0.0987 E-score.

As for CAGATACA, the binding signal stood at 0.146 E-score.

For AACTGAAC, the binding signal is 0.106 E-score.

In the case of AATTGCTA, the binding signal is 0.328 E-score.

For the sequence TAACTCCA, the binding signal was determined as 0.0761 E-score.

On to AGCTACCA, for which the binding signal was found to be 0.35 E-score.

For AACGGACC, the binding signal turned out to be -0.186 E-score.

For GACTTCTA, the binding signal was 0.111 E-score.

With ATGACGGG, the binding signal was -0.176 E-score.

For the sequence GATCTACC, the binding signal worked out at 0.35 E-score.

As to GTTGAATA, the binding signal was 0.173 E-score.

With ATTTTACG, the binding signal came out at 0.268 E-score.

As to AGTTAAAT, the binding signal came to 0.335 E-score.

AACCTATA: the binding signal is 0.183 E-score.

Consider CAGCTAAA, for which the binding signal is 0.0943 E-score.

As to ATAGATAT, the binding signal amounted to 0.415 E-score.

CTATTCTA: the binding signal amounted to 0.287 E-score.

For GCTTTCAA, the binding signal was found to be -0.116 E-score.

Consider TAAAGTCA, for which the binding signal was -0.0164 E-score.

TAGAACTA: the binding signal worked out at 0.368 E-score.

For AAGGTTGA, the binding signal is 0.063 E-score.

With TCCTGCGA, the binding signal was -0.149 E-score.

Consider TATAGACA, for which the binding signal worked out at 0.00807 E-score.

For CGTTGTCA, the binding signal was 0.0104 E-score.

For the sequence GTAGTAAC, the binding signal is 0.307 E-score.

On to AATAAAAC, for which the binding signal came to 0.228 E-score.

On to TACAGTCA, for which the binding signal was 0.144 E-score.

CTCAATAA: the binding signal stood at 0.215 E-score.

Regarding CCGCCTAG, the binding signal was found to be -0.149 E-score.

For the sequence TAGTAGAA, the binding signal was 0.433 E-score.

With AGAAGCGA, the binding signal came out at -0.104 E-score.

With CGTATATC, the binding signal was found to be 0.316 E-score.

For the sequence CAATAGTG, the binding signal was determined as 0.236 E-score.

Turning to GACTTTAC, the binding signal is -0.0515 E-score.

On to AAGGACTG, for which the binding signal was -0.0637 E-score.

Regarding ACATGCTA, the binding signal was 0.33 E-score.

For AAGAAATA, the binding signal is 0.145 E-score.

Turning to CTAACTAC, the binding signal is 0.348 E-score.

As for CTTCAGAC, the binding signal came to -0.188 E-score.

Regarding CCACTCTC, the binding signal was determined as -0.129 E-score.

With ACATTCCC, the binding signal was found to be -0.0621 E-score.

With GTAAATAC, the binding signal turned out to be 0.336 E-score.

Regarding CACAACTA, the binding signal was 0.199 E-score.

As for AGTCGATC, the binding signal is -0.00304 E-score.

In the case of GTCGAGGA, the binding signal is -0.0836 E-score.

Regarding CAGTAACA, the binding signal is 0.114 E-score.

Turning to CTAATGTA, the binding signal came to 0.185 E-score.

With AATAGTCA, the binding signal was determined as 0.186 E-score.

Consider AGAACGCC, for which the binding signal was 0.0453 E-score.

Take CGATATAG: the binding signal is 0.238 E-score.

Turning to ACCTCTTA, the binding signal was 0.191 E-score.

As for ATAATGTA, the binding signal came out at 0.405 E-score.

Consider CGGTAAAA, for which the binding signal came out at 0.242 E-score.

Regarding AACTGCTA, the binding signal was 0.0364 E-score.

For the sequence AGATATAG, the binding signal came to 0.188 E-score.

On to TCATGGAA, for which the binding signal was determined as -0.0558 E-score.

Regarding AGTAGATG, the binding signal is 0.29 E-score.

Turning to ATACGACC, the binding signal is 0.00262 E-score.

Regarding AATTAGTG, the binding signal was 0.28 E-score.

For the sequence ACCGCTCG, the binding signal is -0.0635 E-score.

With GACAAGGC, the binding signal is -0.188 E-score.

On to CTAAACTA, for which the binding signal was found to be 0.386 E-score.

In the case of CCACTAAC, the binding signal is 0.0126 E-score.

AATAGATC: the binding signal was 0.161 E-score.

For the sequence CCTATCTA, the binding signal stood at 0.319 E-score.

As for GTACATAA, the binding signal came to 0.328 E-score.

Take GAAAGCTC: the binding signal was -0.157 E-score.

For AAAGTACG, the binding signal was 0.192 E-score.

As to AGATTCGA, the binding signal was 0.104 E-score.

For ATGTAGAA, the binding signal was 0.38 E-score.

For GGACTAAA, the binding signal came to 0.0947 E-score.

On to AAACATAT, for which the binding signal amounted to 0.276 E-score.

As for AACTACTT, the binding signal is 0.392 E-score.

Regarding CTACCATA, the binding signal was 0.324 E-score.

In the case of GGAACTAC, the binding signal is 0.254 E-score.

In the case of AAATTAAA, the binding signal is 0.205 E-score.

As for AGACGTGC, the binding signal is -0.045 E-score.

On to AGGAACCA, for which the binding signal was 0.128 E-score.

With GAAACTAC, the binding signal was 0.46 E-score.

Consider CAGGGCCA, for which the binding signal was determined as -0.145 E-score.

Consider CAATGTTA, for which the binding signal was 0.195 E-score.

AGAGACTG: the binding signal turned out to be 0.0621 E-score.

For the sequence AACGTGGC, the binding signal is -0.0901 E-score.

As for AAATCCCA, the binding signal was 0.123 E-score.

Regarding CGGTCGTA, the binding signal worked out at 0.261 E-score.

In the case of GTTAACGA, the binding signal was 0.0428 E-score.
